PubChem BioAssay
Values without a mark were called inactive. For some assays here: Entries with a potency or affinity are not part of this list. Active and inactive are the calls of the source. Unless noted, the rule behind the calls is not given here. Residues, ends and D or L forms follow the SMILES beside them. *: point of attachment. Octanoyl = CCCCCCCC(=O)*

Assays:
[1] = antimalarial activity against Dd2 strain (AID 2302;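 active = growth inhibition above 50% at the single 2 µM test dose, taken to imply half-maximal potency below 2 µM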;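 note: 0% = DMSO untreated growth and 100% = chloroquine plus artemisinin killed control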); details: P. falciparum Dd2 in RBCs, LDH growth readout, 72 h; at 2 µM; stronger effect = higher value
[2] = human hepatoma cell viability loss – ATP luminescence, cytotoxicity control for P. falciparum antimalarial project, primary screen (AID 2303;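 active = inhibition above 50%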;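 note: 0% = DMSO wells and 100% = digitonin-killed cells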); details: HepG2 viability, 24-48 h, at 10 µM, stronger effect = higher value
[3] = biological target: L-lactate dehydrogenase (Plasmodium falciparum (isolate CDC / Honduras)) (UniProt Q27743); experiment: PfLDH activity inhibition – cell lysate, 3D7 strain, counter-screen for P. falciparum growth inhibition project (AID 2304);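 note: 0% = vehicle and 100% = reference inhibitor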; details: P. falciparum 3D7 crude extract, LDH APAD/NBT absorbance; at 2 µM; stronger effect = higher value
Sequence of L-lactate dehydrogenase (Plasmodium falciparum (isolate CDC / Honduras)) (Q27743 whole entry, looked up): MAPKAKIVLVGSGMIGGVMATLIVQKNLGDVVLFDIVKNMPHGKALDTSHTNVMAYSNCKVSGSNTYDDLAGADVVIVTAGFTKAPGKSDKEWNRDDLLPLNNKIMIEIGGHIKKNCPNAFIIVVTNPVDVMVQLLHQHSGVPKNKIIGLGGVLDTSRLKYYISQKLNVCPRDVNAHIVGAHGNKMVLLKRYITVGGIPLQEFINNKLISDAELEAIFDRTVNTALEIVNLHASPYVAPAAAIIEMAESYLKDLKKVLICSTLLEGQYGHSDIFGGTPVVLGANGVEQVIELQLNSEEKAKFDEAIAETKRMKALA

[4] = inhibition of 3D7 malaria parasite growth – strain 3D7 (AID 2306);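 note: 0% = DMSO wells and 100% = chloroquine plus artemisinin control wells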; details: P. falciparum 3D7 erythrocytic growth, LDH absorbance, 72 h; at 2 µM; stronger effect = higher value
[5] = biological target: Calcium-dependent protein kinase 1 (Plasmodium falciparum (isolate 3D7)) (UniProt P62344); experiment: PfCDPK1 kinase inhibitors, biochemical, TCAMS library (AID 1159585; cut-off not given, nearly all actives have IC50 up to about 0.98 µM;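 note: inhibitors leave more ATP so luminescence rises with inhibition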); details: recombinant PfCDPK1, Kinase-Glo ATP depletion luminescence
Sequence of Calcium-dependent protein kinase 1 (Plasmodium falciparum (isolate 3D7)) (P62344 whole entry, looked up): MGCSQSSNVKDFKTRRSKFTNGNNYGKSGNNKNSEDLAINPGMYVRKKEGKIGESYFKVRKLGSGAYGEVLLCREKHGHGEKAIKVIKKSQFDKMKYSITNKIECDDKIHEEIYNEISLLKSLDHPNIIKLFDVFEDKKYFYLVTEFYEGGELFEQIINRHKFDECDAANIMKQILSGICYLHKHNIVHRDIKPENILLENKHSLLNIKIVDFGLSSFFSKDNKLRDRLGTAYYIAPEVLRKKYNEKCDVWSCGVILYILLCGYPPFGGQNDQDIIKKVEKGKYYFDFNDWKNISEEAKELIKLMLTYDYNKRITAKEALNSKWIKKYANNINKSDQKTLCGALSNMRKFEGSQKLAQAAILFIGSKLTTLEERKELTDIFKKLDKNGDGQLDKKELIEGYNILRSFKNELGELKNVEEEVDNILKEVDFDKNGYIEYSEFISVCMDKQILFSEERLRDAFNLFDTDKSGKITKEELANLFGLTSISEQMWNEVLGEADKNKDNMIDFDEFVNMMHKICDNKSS

[6] = biological target: Plasmodium falciparum protein kinase 6 (PK6, PF3D7_1337100) (UniProt Q8IDW1); experiment: PfPK6 kinase inhibitors, biochemical, TCAMS library (AID 1159586); details: recombinant PfPK6, Kinase-Glo ATP depletion luminescence
Sequence of Plasmodium falciparum protein kinase 6 (PK6, PF3D7_1337100) (Q8IDW1 1-305): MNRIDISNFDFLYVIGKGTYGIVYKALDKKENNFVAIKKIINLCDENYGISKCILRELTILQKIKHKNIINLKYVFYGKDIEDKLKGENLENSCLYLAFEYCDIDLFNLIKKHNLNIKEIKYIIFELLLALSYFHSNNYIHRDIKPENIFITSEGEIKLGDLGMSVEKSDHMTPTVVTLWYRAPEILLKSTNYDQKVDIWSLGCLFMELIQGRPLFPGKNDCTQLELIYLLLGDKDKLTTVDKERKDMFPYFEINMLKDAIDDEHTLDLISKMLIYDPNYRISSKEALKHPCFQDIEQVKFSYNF

[7] = biological target: Protein kinase 7 (PK7), Plasmodium falciparum 3D7 (PF3D7_0213400) (UniProt Q7YTF7); experiment: inhibition of Plasmodium PK7 catalytic activity – biochemical, TCAMS antimalarial set, Kinase-Glo luminescence (AID 1159587); details: recombinant PfPK7, Kinase-Glo ATP depletion luminescence
Sequence of Protein kinase 7 (PK7), Plasmodium falciparum 3D7 (PF3D7_0213400) (Q7YTF7 1-343): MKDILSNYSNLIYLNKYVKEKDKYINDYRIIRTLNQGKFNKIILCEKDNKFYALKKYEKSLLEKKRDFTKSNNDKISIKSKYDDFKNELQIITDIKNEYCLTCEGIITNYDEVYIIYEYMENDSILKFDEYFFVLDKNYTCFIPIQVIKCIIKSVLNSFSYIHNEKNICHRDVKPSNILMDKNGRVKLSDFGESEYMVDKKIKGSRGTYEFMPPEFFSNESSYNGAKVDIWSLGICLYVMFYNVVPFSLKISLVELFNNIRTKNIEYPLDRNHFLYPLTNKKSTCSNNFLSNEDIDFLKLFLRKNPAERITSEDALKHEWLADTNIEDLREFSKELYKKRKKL

[8] = biological target: Calcium-dependent protein kinase 4 (Plasmodium falciparum (isolate 3D7)) (UniProt Q8IBS5); experiment: PfCDPK4 kinase inhibitors, biochemical, TCAMS library (AID 1159588; cut-off not given, nearly all actives have IC50 up to about 0.91 µM); details: recombinant PfCDPK4, Kinase-Glo ATP depletion luminescence
Sequence of Calcium-dependent protein kinase 4 (Plasmodium falciparum (isolate 3D7)) (Q8IBS5 whole entry, looked up): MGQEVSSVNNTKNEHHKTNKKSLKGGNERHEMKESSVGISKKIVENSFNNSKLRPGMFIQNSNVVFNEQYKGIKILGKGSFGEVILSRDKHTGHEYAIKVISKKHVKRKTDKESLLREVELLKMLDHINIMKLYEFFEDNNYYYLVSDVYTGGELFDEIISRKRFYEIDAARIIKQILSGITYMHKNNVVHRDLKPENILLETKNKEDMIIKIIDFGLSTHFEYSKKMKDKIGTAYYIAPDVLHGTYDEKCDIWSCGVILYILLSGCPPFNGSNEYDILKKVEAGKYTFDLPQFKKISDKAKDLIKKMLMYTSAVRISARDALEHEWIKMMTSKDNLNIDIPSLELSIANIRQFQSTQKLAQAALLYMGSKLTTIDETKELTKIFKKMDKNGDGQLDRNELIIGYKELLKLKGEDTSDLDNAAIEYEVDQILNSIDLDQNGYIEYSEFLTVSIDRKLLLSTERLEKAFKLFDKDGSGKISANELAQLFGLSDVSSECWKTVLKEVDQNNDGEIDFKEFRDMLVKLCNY

| Structure (SMILES) | growth inhibition [1] | inhibition [2] | inhibition [3] | growth inhibition [4] | outcome [5] | outcome [6] | outcome [7] | outcome [8] |
| --- | --- | --- | --- | --- | --- | --- | --- | --- |
| O=C(NCCc1cccc(Cl)c1Cl)c1cnc(N2CCN(c3ccncc3)CC2)c(Cl)c1 | 99% (active) | 47% | 0% | 100% (active) | inactive | inactive | inactive | inactive |
| Cc1cccc(C(=O)Nc2ccc(N3CCCN(Cc4cccc(O)c4)CC3)cc2)c1 | 44% | 2% | -3% | 92% (active) | inactive | inactive | inactive | inactive |
| CC1CN=C(c2cccc(NC(=O)Nc3cccc(C4=NCC(C)N4)c3)c2)N1 (stereo not given) | 98% (active) | 7% | -3% | 94% (active) | inactive | inactive | inactive | inactive |
| CN(C)CCCNc1ncnc2c1[nH]c1ccc(Cl)cc12 | 3% | 2% | 2% | 99% (active) | inactive | inactive | inactive | inactive |
| COc1ccc2nccc([C@@H](O)CN3CCC(NC(=O)Cc4ccc(Br)c5ccccc45)CC3)c2c1 | 40% | 10% | -2% | 98% (active) | inactive | inactive | inactive | inactive |
| CC(C)C[C@H](NC(=O)[C@H](Cc1ccccc1)NC(=O)CCN1C(=O)COc2ccc(C(=O)O)cc21)C(=O)NC(CC1CCCCC1)C(O)CC(=O)NCCCn1ccnc1 (stereo not given in full) | -4% | -3% | -8% | 99% (active) | inactive | inactive | inactive | inactive |
| COCCn1c(-c2nc(-c3ccc(F)cc3)cnc2N)nc2ccccc21 | 98% (active) | 16% | -6% | 98% (active) | inactive | inactive | inactive | inactive |
| c1cc(CNCCN2CCNCC2)cc(-c2ccc(-c3nc4ccccc4[nH]3)cc2)c1 | 11% | 3% | -3% | 98% (active) | inactive | inactive | inactive | inactive |
| Cc1c(Br)cc2[nH]c(-c3ccc(C(=O)NC4CCN(Cc5ccccc5)CC4)cc3)nc2c1C | 98% (active) | 4% | 1% | 102% (active) | inactive | inactive | inactive | inactive |
| CC(C)CNC(=O)c1cncc(-c2ccc(CN(C)C3CCN(C)CC3)cc2)c1 | 84% (active) | 15% | -1% | 101% (active) | inactive | inactive | inactive | inactive |
| CCNc1cc(C(=O)N[C@@H](Cc2ccccc2)[C@H](O)CNC2CCCCC2)cc(N2CCCCS2(=O)=O)c1 | 98% (active) | 11% | -4% | 99% (active) | inactive | inactive | inactive | inactive |
| Cc1cc(N2CCCC2)nc(Nc2ccc(NC(=O)c3cccc(F)c3)cc2)n1 | 28% | 39% | -3% | 97% (active) | inactive | inactive | inactive | inactive |
| COc1ccc2nccc([C@@H](O)CN3CCC(NCc4cc5c(cc4F)SCC(=O)N5)CC3)c2n1 | 27% | 14% | 3% | 96% (active) | inactive | inactive | inactive | inactive |
| NC(=NCc1ccc(O)cc1)Nc1nc(-c2ccc(OCCCn3ccnc3)cc2)cs1 | 89% (active) | 13% | 2% | 102% (active) | inactive | inactive | inactive | inactive |
| CC(=O)c1ccc(S(=O)(=O)N2CCC(C(=O)Nc3ccccc3N3CCCC3)CC2)cc1 | 99% (active) | -3% | -8% | 95% (active) | inactive | inactive | inactive | inactive |
| CCCCCN1CCCC(NS(=O)(=O)c2ccc(C(=O)Nc3ccc(C(F)(F)F)cc3)cc2)C1 (stereo not given) | 20% | 41% | 4% | 98% (active) | inactive | inactive | inactive | inactive |
| O=C(Nc1cccc(-c2ccc(CN3CCNCC3)cc2)c1)c1cccc(Cl)c1 | 4% | 30% | -4% | 92% (active) | inactive | inactive | inactive | inactive |
| COc1ccccc1CNC(=O)c1nn(-c2ccc(Cl)cc2)c(=O)c2ccccc12 | 80% (active) | -2% | 6% | 101% (active) | inactive | inactive | inactive | inactive |
| Cc1cc(NC(=O)Nc2cccc(N(C)C)c2)c2ccccc2n1 | 95% (active) | 0% | 4% | 97% (active) | inactive | inactive | inactive | inactive |
| Cc1ccc(NC(=O)Nc2ccc(Cl)c(C(F)(F)F)c2)cc1-c1ccc(C(=O)NCCN2CCOCC2)cc1 | 31% | 52% (active) | 0% | 98% (active) | inactive | inactive | inactive | inactive |

| Structure (SMILES) | growth inhibition [1] | inhibition [2] | inhibition [3] | growth inhibition [4] | outcome [5] | outcome [6] | outcome [7] | outcome [8] |
| --- | --- | --- | --- | --- | --- | --- | --- | --- |
| Cc1cc(NCCCOc2ccc(Cl)cc2)nc(NCc2ccccc2)n1 | 20% | 45% | 0% | 95% (active) | inactive | inactive | inactive | inactive |
| COc1ccc2nccc([C@@H](O)CN3CC[C@H](NCc4nc5c(cc4F)SCC(=O)N5)[C@H](F)C3)c2c1 | 49% | 9% | -4% | 95% (active) | inactive | inactive | inactive | inactive |
| CCOc1c(CNCCCNc2nc3ccccc3[nH]2)cc(I)cc1OC | 4% | 42% | 1% | 100% (active) | inactive | inactive | inactive | inactive |
| CCCOc1cc(OCCC)cc(-c2ccc(C(=O)Nc3ccc4ccc(C)nc4c3)c(=O)[nH]2)c1 | 76% (active) | 11% | 5% | 101% (active) | inactive | inactive | inactive | inactive |
| COc1cccc(C(=O)Nc2ccc(Nc3nc(C)cc(N4CCCCC4)n3)cc2)c1OC | 27% | 47% | 1% | 92% (active) | inactive | inactive | inactive | inactive |
| NC(=O)c1ccccc1OCC(=O)Nc1cccc(-c2ccc(-c3nc4ccc(C(F)(F)F)cc4[nH]3)cc2)c1 | 17% | 58% (active) | -2% | 92% (active) | inactive | inactive | inactive | inactive |
| CCN(CC)CCN(Cc1ccc(-c2ccc(C(F)(F)F)cc2)cc1)C(=O)Cn1c(CCc2cccc(F)c2F)nc(=O)c2ccc(C(F)(F)F)cc21 | 55% (active) | 19% | -2% | 99% (active) | inactive | inactive | inactive | inactive |
| CNC(=O)Cc1ccc(C(=O)Nc2cccc(-c3cccc(-c4nc5c(C)cccc5[nH]4)c3)c2)cc1 | 53% (active) | 15% | 0% | 96% (active) | inactive | inactive | inactive | inactive |
| O=C(Cc1cnc[nH]1)Nc1cccc(-c2ccc(-c3nc4ccccc4[nH]3)cc2)c1 | 72% (active) | 7% | -1% | 99% (active) | inactive | inactive | inactive | inactive |
| COc1cccc(CNC(=O)[C@H]2CNCCN2C(=O)CCCc2ccccc2)c1 | 95% (active) | 56% (active) | 2% | 91% (active) | inactive | inactive | inactive | inactive |
| COc1ccc(CNc2cc(C)nc3sc4c(c23)CCC2(C4)OCCO2)cc1 | 2% | 4% | -7% | 96% (active) | inactive | inactive | inactive | inactive |
| CCN(CC)CCN(Cc1ccc(-c2ccc(C(F)(F)F)cc2)cc1)C(=O)Cn1c(CCc2cccc(F)c2F)cc(=O)cc1-c1ccccc1 | 64% (active) | 33% | -2% | 94% (active) | inactive | inactive | inactive | inactive |
| O=C(Nc1cccc(C2=NCCCN2)c1)Nc1cccc(C2=NCCCN2)c1 | 70% (active) | 5% | -6% | 81% (active) | inactive | inactive | inactive | inactive |
| COc1cccc(C(NC(=O)c2ccccc2)c2ccc3cccnc3c2O)c1 (stereo not given) | 41% | 52% (active) | 2% | 89% (active) | inactive | inactive | inactive | inactive |
| COc1ccc(CNC2Cc3ccccc3C2)cc1-c1ccc(S(=O)(=O)NCCN2CCCC2)cc1 | 61% (active) | 40% | -7% | 101% (active) | inactive | inactive | inactive | inactive |
| Cc1ccc(C(O)CNc2ccnc(Nc3cccc(-c4csc(C)n4)c3)n2)cc1 (stereo not given) | 31% | 17% | -2% | 92% (active) | inactive | inactive | inactive | inactive |
| OC(CNC1CCCCC1)Cn1c2ccc(I)cc2c2cc(I)ccc21 (stereo not given) | 93% (active) | 10% | 2% | 100% (active) | inactive | inactive | inactive | inactive |
| CCc1ccc(N2C(=O)C3C(Cc4ccc(OC(C)(C)C)cc4)NC4(C(=O)N(Cc5ccccc5)c5ccc(F)cc54)C3C2=O)cc1 (stereo not given) | 49% | 9% | -10% | 96% (active) | inactive | inactive | inactive | inactive |
| CCCCCCCC(=O)N[C@@H](Cc1ccccc1)C(=O)N[C@H](C(=O)O)C(C)C (Octanoyl-Phe-Val-OH) | -7% | -8% | 2% | 89% (active) | inactive | inactive | inactive | inactive |
| CCNc1cc(C(=O)N[C@@H](Cc2ccccc2)[C@H](O)CNC23CCC(CC2)C3)cc(N2CCCCS2(=O)=O)c1 | 99% (active) | 22% | -2% | 97% (active) | inactive | inactive | inactive | inactive |
